In the library only some 6.8% were active in any assay of this set; here they are far more common.
Pf Dd2 inh – P. falciparum Dd2 growth inhibitors, primary screen, SYBR Green fluorescence, single dose replicates | 72 h; active compounds read low | activity change, % at 10 µM | hit rate 2.3% among 94,000; in the data active = activity change below about -80%; inconclusive = no clear call, values can overlap the other calls
T cruzi growth-1 – T. cruzi intracellular proliferation inhibitors, primary screen, cell-based, beta-gal Tulahuen parasites, NIH3T3 host, luminescence; T. cruzi beta-gal in NIH3T3, GalScreen luminescence, 90 h; inhibition, % at 8.34 µM; hit rate 5.9% among 77,000;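 active = mean inhibition above about 93%, with at least 55% of replicates each passing it, limit read from the data, passing the limit was not always enough; inconclusive = only one of those two conditions holds; inactive = neither condition holds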
C diff growth – C. difficile growth inhibitors, primary screen, HTS; Clostridium difficile clinical isolate growth, OD600, 24 h; active compounds read low; hit rate 0.25% among 86,000; growth activity, negative = inhibition, % at 16 µg/mL (by protocol); AID 1259249, 2017;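 active = mean growth activity at or below -80% and every replicate also at or below -80%; inconclusive = mean at or below -80% but some replicate above -80%; inactive = mean growth activity above -80%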;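 also: 0% = DMSO wells and -100% = levofloxacin 16 µg/mL wells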
T cruzi growth-2 – T. cruzi intracellular proliferation inhibitors, confirmation, cell-based, NIH3T3 host, beta-gal parasite, luminescence, cherry-pick; shares compounds with T cruzi growth-1; T. cruzi beta-gal in NIH3T3, GalScreen luminescence, 90 h; inhibition, % at 8.35 µM; hit rate 72% among 5,600;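 active = mean replicate inhibition above about 95% and at least 55% of replicates individually reaching it, limit read from the data; inconclusive = only one of the two criteria is met; inactive = neither criterion is met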
T cruzi growth-3 – inhibitors of intracellular T. cruzi replication, confirmation, NIH3T3 host cells, beta-gal parasites, cherry-pick, set 2. shares compounds with T cruzi growth-1. hit rate 21% among 5,600. T. cruzi beta-gal in NIH3T3, GalScreen luminescence, 90 h. inhibition, % at 2.09 µM;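 active = mean inhibition above about 95%, with at least 55% of replicates also reaching it, limit read from the data; inconclusive = meets just one of the two conditions; inactive = meets neither condition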;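 also: plate controls were neutral control median for no effect and positive control median for full effect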
NIH3T3 tox – cytotoxicity in mouse NIH/3T3 fibroblasts, confirmation, cytotoxicity control for T. cruzi proliferation inhibitor project, cell-based, cherry-pick, single point. cytotoxicity (signal decrease), % at 8.35 µM. hit rate 14% among 5,600. NIH/3T3 viability, CellTiter-Glo ATP luminescence, 90 h. shares compounds with T cruzi growth-1;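 active = mean signal decrease across replicates above about 35% based on untreated-well scatter, with enough replicates individually passing, limit read from the data; inconclusive = no rule stated though some were filed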;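 also: 0% = median of neutral control wells and 100% = median of positive control wells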
3T3 cytotox 2 – NIH/3T3 fibroblast cytotoxicity, confirmation, cytotoxicity control, cell-based, cherry-pick, single point, set 2; hit rate 56% among 5,600; NIH/3T3 viability, CellTiter-Glo ATP luminescence, 90 h; AID 651744, 2012; inhibition, % at 24.9 µM; shares compounds with T cruzi growth-1;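 active = mean loss of cell viability signal at or above a set limit, and enough replicates individually reaching it; inconclusive = meets only the mean limit or only the replicate share; inactive = meets neither condition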;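 also: 0% = median of neutral control wells and 100% = median of positive control wells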
Numbers without * were called inactive; u = inconclusive; x = no result shown.

SMILES	Pf Dd2 inh	T cruzi growth-1	C diff growth	T cruzi growth-2	T cruzi growth-3	NIH3T3 tox	3T3 cytotox 2
C[C@@H]1CN([C@H](C)CO)C(=O)c2cccc(NC(=O)C3CC3)c2O[C@H]1CN(C)Cc1ccc(C(F)(F)F)cc1	-66	28	-2	x	x	x	x
CCCNC(=O)N(C)C[C@@H]1Oc2cc(C#Cc3cccc(F)c3)ccc2S(=O)(=O)N([C@@H](C)CO)C[C@H]1C	-44	108*	2	100*	57	54*	67*
OC[C@@H]1Nc2ccc(C#Cc3ccc(F)cc3)cc2[C@H]2[C@@H]1CCN2Cc1ccc2c(c1)OCO2	-71	142*	-3	109*	108*	41*	104*
CO[C@H]1CN(C)C(=O)c2ccc(NC(=O)C3CCCC3)cc2OC[C@H](C)NC[C@H]1C	x	-64	x	x	x	x	x
COc1ccc(S(=O)(=O)Nc2ccc3c(c2)C(=O)N([C@H](C)CO)C[C@H](C)[C@@H](CN(C)CC2CC2)O3)cc1	-10	x	-2	x	x	x	x
C[C@@H]1CN([C@@H](C)CO)C(=O)c2cc(-c3cccc(C(=O)N(C)C)c3)cnc2O[C@H]1CN(C)S(=O)(=O)c1ccccc1	-8	x	1	x	x	x	x
CCCC#Cc1cnc2c(c1)C(=O)N([C@H](C)CO)C[C@H](C)[C@H](CN(C)C(=O)Nc1cc(F)ccc1F)O2	-35	21	-4	x	x	x	x
CCCNC(=O)[C@@H]1[C@@H](CO)[C@@H]2Cn3c(cccc3=O)[C@H]1N2CCC(F)(F)F	x	94*	-3	u	-26	11	-7
CCCC#Cc1ccc([C@@H]2[C@H]3CN(Cc4ccncc4)CCCCN3[C@H]2CO)cc1	-70	u	-5	96*	17	37*	106*
CC(C)c1cn(CC[C@@H]2CC[C@H](NS(=O)(=O)Cc3ccccc3)[C@@H](CO)O2)nn1	11	-11	x	x	x	x	x
CN1CCN(C(=O)C[C@H]2CC[C@@H](NC(=O)Cc3ccccn3)[C@H](CO)O2)CC1	1	2	x	x	x	x	x
C[C@@H]1CCCCO[C@H](CN(C)CC2CCCCC2)[C@H](C)CN([C@@H](C)CO)C(=O)c2cc(NS(=O)(=O)c3ccc(Cl)cc3)ccc2O1	-60	76	-49	x	x	x	x
C[C@H](CO)N1C[C@H](C)[C@@H](CN(C)C)Oc2cc(-c3ccccc3F)ccc2S1(=O)=O	1	90	-3	x	x	x	x
Cc1noc(C)c1NC(=O)Nc1ccc2c(c1)C(=O)N(C)[C@H]1CC[C@@H](CC(=O)N[C@H]3CCN(Cc4ccccc4)C3)O[C@H]1CO2	2	117*	3	88	43	-5	-14
C[C@@H]1CN([C@@H](C)CO)S(=O)(=O)c2ccc(-c3cccnc3)cc2O[C@@H]1CN(C)C(=O)CN(C)C	17	60	2	x	x	x	x
COc1ccc(C#Cc2cnc3c(c2)C(=O)N([C@H](C)CO)C[C@H](C)[C@H](CN(C)C(=O)Nc2cccc(OC)c2)O3)cc1	-30	42	10	x	x	x	x
COc1ccc(C(=O)Nc2ccc3c(c2)OC[C@@H](C)N(C(C)=O)C[C@@H](C)[C@@H](OC)CN(C)C3=O)cc1	-7	27	-2	x	x	x	x
CC(C)NC(=O)N1CCCCN2[C@H](CO)[C@@H](c3ccc(C#Cc4ccccc4)cc3)[C@@H]2C1	8	101*	32	107*	91	30	105*
CO[C@@H](CN(C)S(=O)(=O)c1ccc(F)cc1)[C@H](C)CN([C@H](C)CO)S(=O)(=O)c1cccc(Cl)c1	-44	85	x	x	x	x	x
CN1C(=O)c2cc(NC(=O)c3ccc(C(F)(F)F)cc3)ccc2OC[C@@H]2O[C@H](CC(=O)NC3Cc4ccccc4C3)CC[C@H]21	-53	105*	0	113*	46	16	u
CCNC(=O)[C@@H]1[C@@H](CO)[C@@H]2Cn3c(cccc3=O)[C@H]1N2CCC(F)(F)F	-1	11	0	x	x	x	x

Screening results deposited in PubChem BioAssay by Broad Institute.
